Drawing on PubChem BioAssay, this text covers composite z-score and z-score for 5 compounds.

Activity calls are given as the source filed them.

Experiment [1] can be described thus: small molecules captured by biotinylated probe aFSTL3 – biochemical, small-molecule microarray, fluorescence 635/667, stem cell growth factor project, primary screen (AID 1064).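 Note: measures binding of the biotinylated anti-FSTL3 antibody to printed compounds.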 To be noted: higher = more signal.
A short description of experiment [2]: binders from COS7 lysate, DM2A8 probe, primary screen, torsin A project, cell lysate, small-molecule microarray, fluorescence 635/667 (AID 1065). The note with it: higher = more signal, COS7 lysate expressing mutant human TOR1A.
Experiment [3] can be described thus: small molecules captured by biotinylated probe aFGF2 – biochemical, small-molecule microarray, fluorescence 635/667, stem cell growth factor project, primary screen (AID 1067).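 Note: measures binding of biotinylated aFGF2 protein to printed compounds on slides; z-score merges feature fluorescence and signal-to-noise across triplicate slides.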 To be noted: higher = more signal.
The nature of experiment [4]: small molecules captured by biotinylated probe aFGF10 – biochemical, small-molecule microarray, fluorescence 635/667, stem cell growth factor project, primary screen (AID 1071).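 Note: score merges 667 nm spot intensity and signal to noise from triplicate slides.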 To be noted: higher = more signal.
The target of experiment [5] is Neurogenic locus notch homolog protein 2 (Homo sapiens) (UniProt Q04721). The experiment can be described thus: small molecules binding Notch2 protein – biochemical, small-molecule microarray, 635 nm fluorescence, stem cell growth factors, primary screen (AID 1073). The note with it: higher = more signal.
Experiment [6] concerns the target Pro-neuregulin-1, membrane-bound isoform (Homo sapiens) (UniProt Q02297). The experiment can be described thus: small molecules binding neuregulin-1 protein – biochemical, small-molecule microarray, fluorescence 635/667, psychiatric disease protein project, primary screen (AID 1075).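 Note: score combines 667 nm spot fluorescence with signal to noise.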 To be noted: NRG1 binding, 635 nm fluorescence, higher = more signal.
Experiment [7] relates to Neuregulin-1 EGF-like domain. The experiment in a line: small molecules binding NRG1 EGF domain – biochemical, small-molecule microarray, 635 nm fluorescence, primary screen (AID 1081).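 Note: binding of the protein to compounds printed on small-molecule microarray slides.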 To be noted: higher = more signal.
Experiment [8] in a line: FRG1 expression reporter modulators in myotubes – cell-based, C2C12 myotubes, firefly/Renilla luciferase, luminescence, FRG1 inhibition for FSHD, primary screen (AID 1084). The note with it: FRG1 promoter luciferase, higher = more signal, called active from +8 up or from −8 down.
The nature of experiment [9]: small molecules captured by biotinylated probe aFST – biochemical, small-molecule microarray, fluorescence 635/667, stem cell growth factor project, primary screen (AID 1086).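 Note: score merges 667 nm fluorescence with signal-to-noise of each printed compound spot.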 The note with it: higher = more signal.
The nature of experiment [10]: binders of probe aHhip on microarray, primary screen, stem cell growth factor project, biochemical, small-molecule microarray, fluorescence 635/667 (AID 1087).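 Note: score merges spot fluorescence at 667nm with spot signal to noise ratio.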 To be noted: higher = more signal.
For experiment [11], the system named is PRMT1 (protein arginine N-methyltransferase 1). The experiment can be described thus: small molecules binding arginine methyltransferase PRMT1 – biochemical, small-molecule microarray, 635 nm fluorescence, primary screen (AID 1088).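 Note: binding of Prmt1 protein to compounds spotted on small-molecule microarray slides.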 To be noted: higher = more signal.
The nature of experiment [12]: growth effects on S. cerevisiae YJM789 – YJM789 clinical isolate, OD600, 24 h, basal, primary screen (AID 1089).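 Note: growth of clinical yeast isolate S. cerevisiae YJM 789 seeded 1000 cells per well; test concentration not given here.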 The note with it: higher = more signal, called active from +8 up or from −8 down.
Experiment [13] is described as follows: S. pombe growth modifiers, basal conditions – strain 972, OD600, 24 h, no modulator, primary screen (AID 1090).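 Note: basal condition with compound alone and no growth modifier present; test concentration not given here.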 The note with it: S. pombe 972 growth, higher = more signal, called active from +8 up or from −8 down.
The nature of experiment [14]: budding yeast growth modifiers under rapamycin – strain BY4716, OD600, 96 h, primary screen (AID 1091). Note: test concentration not given here. To be noted: S. cerevisiae BY4716 + rapamycin, higher = more signal, called active from +8 up or from −8 down.
In experiment [15] the target is Torsin-1A-interacting protein 2 (Homo sapiens) (UniProt Q8NFQ8). The experiment in a line: small molecules binding lysate-expressed LULL1 – cell lysate, human LULL1 lysate, 635/667 nm fluorescence, primary screen (AID 1092).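 Note: probe is lysate of COS7 cells overexpressing human LULL1; score merges per-feature 667 nm fluorescence with signal-to-noise.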 The note with it: small-molecule microarray, hLULL1 lysate binding, 635 nm fluorescence; higher = more signal.
Chain of Torsin-1A-interacting protein 2 (Homo sapiens) (Q8NFQ8 whole entry, looked up): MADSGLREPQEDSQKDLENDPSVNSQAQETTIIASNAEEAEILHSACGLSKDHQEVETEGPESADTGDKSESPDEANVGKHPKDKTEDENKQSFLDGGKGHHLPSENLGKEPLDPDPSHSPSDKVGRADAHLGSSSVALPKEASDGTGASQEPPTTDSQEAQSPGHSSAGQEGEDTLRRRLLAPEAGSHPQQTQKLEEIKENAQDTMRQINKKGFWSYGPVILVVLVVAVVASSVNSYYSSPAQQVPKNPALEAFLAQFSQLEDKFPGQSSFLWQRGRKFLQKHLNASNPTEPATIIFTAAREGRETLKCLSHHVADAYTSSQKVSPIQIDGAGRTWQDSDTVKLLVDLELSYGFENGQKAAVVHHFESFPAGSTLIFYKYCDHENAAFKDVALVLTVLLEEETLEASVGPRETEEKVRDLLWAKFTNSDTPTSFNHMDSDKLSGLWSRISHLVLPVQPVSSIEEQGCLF
Experiment [16] in a line: optical density change of DRC41 E. coli – strain DRC41, OD650, 24 h, E. coli filamentation project, primary screen (AID 1093).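 Note: MC1000 strain lacking acrAB efflux and sulA so SOS filamentation is blocked; test concentration not given here.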 To be noted: E. coli DRC41 growth, higher = more signal, called active from +8 up or from −8 down.
Experiment [17] can be described thus: probe aLefty2 binding to arrayed compounds – biochemical, biotinylated probe, 635/667 nm fluorescence, primary screen (AID 1094).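 Note: score merges spot fluorescence near 667 nm with spot signal-to-noise ratio.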 To be noted: small-molecule microarray, higher = more signal.
Experiment [18] relates to Noggin (protein binding on small-molecule microarray). The experiment can be described thus: small molecules binding Noggin protein – biochemical, 635/667 nm fluorescence, primary screen (AID 1095).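 Note: score merges 667 nm feature fluorescence with signal to noise over triplicate slides.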 To be noted: 635 nm fluorescence, higher = more signal.
The target of experiment [19] is Neurogenic locus notch homolog protein 3 (Homo sapiens) (UniProt Q9UM47). The experiment can be described thus: small molecules binding NOTCH3 protein – biochemical, 635/667 nm fluorescence, primary screen (AID 1096). The note with it: small-molecule microarray, 635 nm fluorescence, higher = more signal.
Chain of Neurogenic locus notch homolog protein 3 (Homo sapiens) (Q9UM47 whole entry, looked up): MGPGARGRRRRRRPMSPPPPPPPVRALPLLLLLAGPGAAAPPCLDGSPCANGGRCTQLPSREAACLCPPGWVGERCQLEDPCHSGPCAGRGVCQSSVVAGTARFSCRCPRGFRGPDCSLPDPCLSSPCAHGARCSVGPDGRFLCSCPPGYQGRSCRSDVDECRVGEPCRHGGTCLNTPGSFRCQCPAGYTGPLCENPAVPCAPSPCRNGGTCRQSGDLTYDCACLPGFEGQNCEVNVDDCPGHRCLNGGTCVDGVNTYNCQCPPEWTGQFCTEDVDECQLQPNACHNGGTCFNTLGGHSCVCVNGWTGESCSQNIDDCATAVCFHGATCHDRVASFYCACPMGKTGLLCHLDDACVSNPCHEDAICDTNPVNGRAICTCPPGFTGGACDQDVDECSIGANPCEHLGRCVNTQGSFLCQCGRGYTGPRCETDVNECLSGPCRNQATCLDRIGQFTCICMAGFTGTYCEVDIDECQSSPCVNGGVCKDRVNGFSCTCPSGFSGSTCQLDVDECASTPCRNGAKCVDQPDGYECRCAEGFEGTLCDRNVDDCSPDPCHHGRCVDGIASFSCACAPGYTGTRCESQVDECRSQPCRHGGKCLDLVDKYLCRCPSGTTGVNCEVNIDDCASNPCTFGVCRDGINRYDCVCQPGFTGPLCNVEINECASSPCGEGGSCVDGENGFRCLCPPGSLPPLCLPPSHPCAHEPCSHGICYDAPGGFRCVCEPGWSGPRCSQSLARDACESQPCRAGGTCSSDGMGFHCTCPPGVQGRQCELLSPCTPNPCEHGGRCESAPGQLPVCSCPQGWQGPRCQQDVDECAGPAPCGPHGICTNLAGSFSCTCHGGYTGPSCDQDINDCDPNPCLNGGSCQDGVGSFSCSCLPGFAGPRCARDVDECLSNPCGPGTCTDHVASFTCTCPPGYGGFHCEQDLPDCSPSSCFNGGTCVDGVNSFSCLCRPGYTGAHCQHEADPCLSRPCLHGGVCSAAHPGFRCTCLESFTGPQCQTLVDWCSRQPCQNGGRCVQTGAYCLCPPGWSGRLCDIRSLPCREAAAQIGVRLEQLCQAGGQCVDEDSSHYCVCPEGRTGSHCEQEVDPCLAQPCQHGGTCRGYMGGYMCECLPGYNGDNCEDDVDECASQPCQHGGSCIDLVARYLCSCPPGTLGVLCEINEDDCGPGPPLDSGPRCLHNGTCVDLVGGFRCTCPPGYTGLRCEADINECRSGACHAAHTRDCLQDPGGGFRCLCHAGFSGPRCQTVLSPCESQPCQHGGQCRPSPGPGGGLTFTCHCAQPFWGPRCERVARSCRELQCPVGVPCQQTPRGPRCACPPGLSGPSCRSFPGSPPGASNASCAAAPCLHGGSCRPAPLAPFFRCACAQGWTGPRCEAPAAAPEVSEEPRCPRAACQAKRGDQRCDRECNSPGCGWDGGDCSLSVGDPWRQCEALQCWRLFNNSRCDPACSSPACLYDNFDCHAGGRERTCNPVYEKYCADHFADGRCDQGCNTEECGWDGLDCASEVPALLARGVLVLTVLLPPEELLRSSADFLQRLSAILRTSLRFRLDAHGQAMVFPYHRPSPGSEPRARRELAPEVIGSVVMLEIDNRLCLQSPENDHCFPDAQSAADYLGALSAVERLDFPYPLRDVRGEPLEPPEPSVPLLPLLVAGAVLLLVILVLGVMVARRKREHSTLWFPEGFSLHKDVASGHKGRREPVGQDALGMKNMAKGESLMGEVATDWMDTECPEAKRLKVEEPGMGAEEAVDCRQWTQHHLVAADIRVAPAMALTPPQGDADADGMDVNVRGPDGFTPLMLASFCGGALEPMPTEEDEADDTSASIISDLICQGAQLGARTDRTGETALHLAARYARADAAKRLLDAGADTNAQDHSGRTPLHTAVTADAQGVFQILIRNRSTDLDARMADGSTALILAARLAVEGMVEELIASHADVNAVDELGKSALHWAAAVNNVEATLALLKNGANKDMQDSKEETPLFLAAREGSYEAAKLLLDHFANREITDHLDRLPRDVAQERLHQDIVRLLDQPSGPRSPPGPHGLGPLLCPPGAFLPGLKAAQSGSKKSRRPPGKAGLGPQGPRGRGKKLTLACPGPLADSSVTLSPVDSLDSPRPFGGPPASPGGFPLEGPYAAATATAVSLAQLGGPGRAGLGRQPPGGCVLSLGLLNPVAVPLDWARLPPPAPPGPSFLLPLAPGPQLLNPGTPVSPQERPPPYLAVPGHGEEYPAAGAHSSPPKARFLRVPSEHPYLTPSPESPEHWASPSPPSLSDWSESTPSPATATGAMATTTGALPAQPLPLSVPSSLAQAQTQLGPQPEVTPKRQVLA
A short description of experiment [20]: probe aEGFR binding to arrayed compounds – biochemical, biotinylated probe, 635/667 nm fluorescence, primary screen (AID 1097).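 Note: probe is a biotinylated anti-EGFR antibody binding compounds printed on slides; score combines fluorescence near 667 nm and signal to noise of each spot.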 The note with it: small-molecule microarray, higher = more signal.

Chain of Pro-neuregulin-1, membrane-bound isoform (Homo sapiens) (Q02297 whole entry, looked up, the tested form may be a part, canonical isoform): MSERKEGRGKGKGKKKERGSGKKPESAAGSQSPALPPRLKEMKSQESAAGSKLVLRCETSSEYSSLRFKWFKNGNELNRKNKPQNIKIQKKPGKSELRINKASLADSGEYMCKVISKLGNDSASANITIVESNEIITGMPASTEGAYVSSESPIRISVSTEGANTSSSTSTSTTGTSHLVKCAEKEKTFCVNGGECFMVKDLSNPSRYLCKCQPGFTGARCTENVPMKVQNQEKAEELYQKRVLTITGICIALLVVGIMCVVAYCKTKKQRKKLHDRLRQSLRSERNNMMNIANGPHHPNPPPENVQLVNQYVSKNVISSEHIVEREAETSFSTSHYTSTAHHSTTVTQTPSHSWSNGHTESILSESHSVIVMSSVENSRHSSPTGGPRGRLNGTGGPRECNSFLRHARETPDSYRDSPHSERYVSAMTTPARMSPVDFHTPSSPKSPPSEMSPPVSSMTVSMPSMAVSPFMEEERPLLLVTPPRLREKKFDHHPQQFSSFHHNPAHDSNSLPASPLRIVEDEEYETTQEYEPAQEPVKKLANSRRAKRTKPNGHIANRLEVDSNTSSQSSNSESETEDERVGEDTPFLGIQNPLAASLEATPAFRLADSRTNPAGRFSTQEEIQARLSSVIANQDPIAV

As to `CC(C)NC(=O)[C@@H]1c2ccccc2C(=O)N(Cc2ccccc2)[C@H]1c1ccc(CO)cc1`, the composite z-score in experiment [1] is 0.726; in [2], 0.0445; in [3] it was 0.0411; in experiment [4], 0.365; in experiment [5] it was -1.1; in experiment [6], 1.06. The composite z-score in [7] was 1.36; in [9], -0.194; in experiment [10], -0.191; in experiment [11] it was 0.347; in [15], 2.36; in experiment [17] it was 0.12. Also, the composite z-score was -0.905 in experiment [18], -0.376 in experiment [19] and 0.243 in experiment [20]. The z-score in experiment [8] was -1.1 (inactive); in experiment [12], -0.726 (inactive); in [13], -0.471 (inactive); in experiment [14], -0.945 (inactive); in experiment [16], -0.106 (inactive).
Take `O=C(CCN1CCOCC1)c1cccc(O)c1`: the composite z-score in experiment [1] was -0.302; in [2] it was 1.79; in experiment [3] it was -0.0521; in experiment [4], 0.628; in experiment [5] it was 1.31; in experiment [6], 1.23. Moreover, the composite z-score in [7] is 1.17; in experiment [9], 0.852; in [10], -0.0953; in experiment [11] it was 1.3; in experiment [15], 0.571; in experiment [17], 0.197. Further, the composite z-score in [18] was determined as 0.645; in experiment [19], 1.07; in [20], 0.234. Further, the z-score is -1.28 (inactive) in experiment [8]; -1.35 (inactive) in [12]; -5.52 (inactive) in experiment [13]; -1.01 (inactive) in experiment [14]; -2.03 (inactive) in experiment [16].
Consider `O=C(O)[C@H]1C[C@H]2C(=O)NCC(=O)N2[C@H]1c1ccc(O)cc1`, for which the composite z-score in [1] was 0.136; in experiment [2], 0.202; in experiment [3], -0.0996; in [4], -0.224; in experiment [5] it was -0.424; in experiment [6], -0.235. Besides, the composite z-score is 1.4 in [7]; 0.025 in experiment [9]; -0.226 in [10]; 0.294 in experiment [11]; 1.05 in experiment [15]; -0.025 in [17]. Further, the composite z-score was found to be 0.884 in [18], 0.55 in experiment [19] and 0.308 in experiment [20]. For the same compound, the z-score in [8] is 3.81 (inactive); in experiment [12], -0.512 (inactive); in [13], -0.81 (inactive); in experiment [14], -0.373 (inactive); in [16], 1.68 (inactive).
On to `O=C1O[C@H](c2ccccc2)[C@H](c2ccccc2)N2[C@H]1[C@@H](C(=O)Nc1nc3ccccc3s1)[C@]1(C(=O)Nc3ccccc31)[C@H]2c1ccc(O)cc1`, for which the composite z-score is -0.423 in [1]; 0.108 in experiment [2]; -0.0516 in experiment [3]; 0.405 in experiment [4]; 1.13 in experiment [5]; 1.43 in [6]. The composite z-score was 1.25 in experiment [7]; 0.521 in experiment [9]; -0.149 in experiment [10]; 1.55 in experiment [11]; 2.74 in experiment [15]; -0.23 in experiment [17]. The composite z-score is 1.24 in [18], 1.15 in experiment [19] and -0.0644 in experiment [20]. Also, the z-score in [8] was 0.678 (inactive); in [12], 0.474 (inactive); in [13] it was -0.0898 (inactive); in experiment [14], 0.677 (inactive); in experiment [16], 0.071 (inactive).
Regarding `CN1C=C(C(=O)OCCS(C)(=O)=O)C(C(=O)OCCS(C)(=O)=O)=CC(CCCO)=CC1C1CC1` (stereo not given), the composite z-score in [1] is -0.135; in experiment [2] it was 0.0461; in [3], -0.128; in experiment [4], 0.427; in experiment [5], 0.213; in [6], 1.04. Further, the composite z-score was 1.25 in [7]; -0.0228 in experiment [9]; -0.0618 in experiment [10]; 0.0371 in [11]; 0.826 in [15]; -0.145 in experiment [17]. Besides, the composite z-score in [18] was 0.332; in experiment [19], 0.574; in [20], -0.068. The z-score in experiment [8] was -0.483 (inactive); in experiment [12] it was -0.298 (inactive); in experiment [13], -0.0029 (inactive); in [14] it was -0.692 (inactive); in experiment [16], 0.731 (inactive).
